# HepG2 tox – qHTS for Inhibitors of TGF-b: Cytotox Counterscreen. HepG2 CAGA-GFP viability, ATP luminescence, 18 h. Potency, µM (titrated, usually from 46.1 µM), inactives show top-dose activity change, negative = cytotoxicity, hits mostly cytotoxic. actives 0.76% (n = 410,000)
#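 CellTiter-Glo luminescence gave cytotoxicity after 18 hours at 37 degrees C. The cells were HepG2 CAGA-GFP in 1% FBS DMEM, stimulated with 500 pg/mL TGF-beta after compound addition. %Activity was normalised to no-cell wells (complete cell-killing) and DMSO (no toxicity), and curves were fitted and classified.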
# TDP1 cell CPT – qHTS for Inhibitors of human tyrosyl-DNA phosphodiesterase 1 (TDP1): qHTS in cells in presence of CPT; chicken DT40 Tdp1-/-;hTDP1 cells + 20 nM CPT, ATP luminescence, 48 h; Potency, µM (doses to about 46.2 µM), for the others: at the highest dose activity change, negative = growth inhibition, hits mostly inhibitors; actives 12% (n = 420,000); AID 686979, 2013; also: % is scaled to controls: 0 for no effect and ±100 for the full control effect; nearly all actives have a fitted effect of over 55% in size
#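 Chicken DT40 Tdp1-/- cells stably complemented with human TDP1 were seeded at 400 cells/well in medium containing 20 nM camptothecin, exposed to pin-transferred compounds, and grown at 37 °C for at least 48 hr. Viability was read as ATP luminescence.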
# TGFb inhibitor – qHTS for Inhibitors of TGF-b; HepG2 CAGA-GFP TGF-b/SMAD3 reporter, GFP fluorescence, 18 h; TGF-beta stimulated, 500 pg/mL final; Potency, µM (highest dose often 46.1 µM), for the others: at the highest dose activity, negative = inhibition, hits mostly inhibitors; actives 1.2% (n = 410,000); also: % is scaled to controls: 0 for no effect and ±100 for the full control effect; nearly all actives have a fitted effect of over 65% in size
#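 Cell-based qHTS in HEPG2 carrying a CAGA-GFP Smad reporter; compounds added before 500 pg/mL final TGF-beta, 18 h incubation at 37 degrees C, GFP fluorescence quantified per cell by imaging cytometry.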
# HT1080NT lethal – qHTS for induction of synthetic lethality in tumor cells producing 2HG: qHTS for the HT-1080-NT fibrosarcoma cell line. Potency, µM (titrated, usually from 46.1 µM), inactives show top-dose activity, negative = less viability, most hits filed as cytotoxic. HT-1080-NT fibrosarcoma viability, CellTiter-Glo ATP luminescence, 48 h. actives 1.6% (n = 360,000);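 also: NT is the 2HG producing partner of a matched IDH1 knockdown line; 0% = DMSO-treated cells and -100% = media-only wells without cells; nearly all actives have a fitted effect of over 55% in size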
#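 HT-1080-NT; 750 cells/well; 5% FBS RPMI; 48 h compound, 37 degrees C; CellTiter-Glo luminescence; curve fitting and curve-class assignment.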
# DT40 TDP1 no CPT – qHTS for Inhibitors of human tyrosyl-DNA phosphodiesterase 1 (TDP1): qHTS in cells in absence of CPT. DT40 Tdp1-/- hTDP1 cells, no CPT, ATP luminescence, 48 h. Potency, µM (doses to about 46.2 µM), inactives show at the highest dose activity change, negative = growth inhibition, actives largely listed as inhibitors. actives 15% (n = 420,000); also: % is scaled to controls: 0 for no effect and ±100 for the full control effect; nearly all actives have a fitted effect of over 55% in size
#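 Chicken DT40 Tdp1-/- cells complemented with human TDP1, screened without camptothecin (DMSO vehicle only), 400 cells/well. Compounds pin-transferred, cells incubated at 37 °C for at least 48 hr. Growth read as ATP-dependent luminescence (CellTiter-Glo, 30 min at RT).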
# HT1080 IDH1KD tx – qHTS for induction of synthetic lethality in tumor cells producing 2HG: qHTS for the HT-1080-IDH1KD cell line; HT-1080 IDH1 knockdown viability, ATP luminescence, 48 h; Potency, µM (highest dose often 46.1 µM), without a hit: top-dose activity, negative = toxicity, hits mostly cytotoxic; actives 2% (n = 360,000);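 also: 0% = DMSO wells and -100% = cell-free medium wells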
#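 Using the IDH1-knockdown HT-1080 line run in the same batch and compound series as the NT line, viability after 48 h at 37 °C was determined by CellTiter-Glo luminescence and expressed as % activity.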
# * marks the source's active call; other numbers are inactive results; ? = inconclusive; / = no result given; ! = repeats disagree; [ ] = remark or other dose. This is a sample that favours compounds with a hit; in the whole collection about 17% have one here. Calls follow the shape of the dose curve; as a rule, active = well fitted curve in the direction sought with a large enough effect; inconclusive = small, poorly fitted or top-dose-only effect, or another doubt; inactive = no such curve, though single readings can be large; an effect the other way counts as inactive or inconclusive. Potency is read from the fitted curve at half-maximal effect.
SMILES,HepG2 tox,TDP1 cell CPT,TGFb inhibitor,HT1080NT lethal,DT40 TDP1 no CPT,HT1080 IDH1KD tx
O=C(O)/C=C/C(=O)c1ccc2c(c1)NC(=O)CO2,11.1%,15.1%,10.1%,0.3%,-10.1%,2.7%
Cc1cccc(OCC(=O)NNC(=O)c2cc3ccccc3oc2=O)c1,3.16µM*,-25.1%,?,-2.2%,-27.7%,-3.1%[9.24 µM]
Cc1ccc(S(=O)(=O)Oc2ccc(C3C4=C(CCCC4=O)OC4=C3C(=O)CCC4)cc2)cc1,8.7%,23.1µM*,-9.8%,1.5%,16.4µM*,4.5%
CCCCN(C)C(=O)c1cc2c(Cl)nc3ccccc3c2s1,-10.7%,?,-11.4%,-0.7%,?,-22.2%
Cc1cc2occ(CC(=O)N(C)CC(=O)Nc3ccc(F)cc3)c2cc1C,-38.3%,11.6µM*,-9.0%,-6.5%,?,-21.4%
CC(=O)Nc1cccc(NC(=O)CSc2nc3c(=O)n(C)c(=O)n(C)c3n2C)c1,2.6%,-11.8%,3.5%,-4.8%,-7.3%,-3.6%
Cc1ccc(SC[C@H](C)CN2CC[C@H](NC(=O)OCc3ccccc3)CCC2=O)cc1,1.6%,15.8µM*!,-5.7%,-3.3%,11.2µM*,1.7%
Cc1ccc(S(=O)(=O)N(CC(=O)Nc2c(C)cccc2C)c2cccc(Cl)c2)cc1,-13.1%,?,?,/,14.6µM*,/
COc1ccccc1NC(=O)Nc1ccc2c(c1)nnn2C,12.8%,-19.9%,16.9%,20.4%,-20.3%,-3.0%
COc1ccc(NC(=O)C(C)Sc2cc(-c3ccccc3)nc(C)n2)cc1Cl (configuration not stated),-0.2%,20.6µM*,0.0%,/,20.6µM*,/
O=[N+]([O-])c1cccnc1SCc1ccccc1,10.6%,-16.9%,5.6%,-3.0%,6.8%,-4.0%
N#Cc1ccc(NC(=S)NC(=O)C2CCCCC2)cc1,1.1%,?,?,2.0%,?,4.1%
Brc1cc2c(cc1/C=N/Nc1nc3ccccc3s1)OCO2,-30.7%,14.6µM*,-9.3%,3.8%,?,2.2%
CC(C)Cn1c(N)c(C(=O)CSc2nncs2)c(=O)n(C)c1=O,4.9%,?,6.3%,0.5%[9.24 µM],?,5.2%
CCCOc1ccc(CNC(=O)C2CCN(C(=O)N3CCOc4ccccc43)CC2)cc1,-19.9%,20.6µM*,-12.9%,-12.4%,?,-10.3%
CCS(=O)(=O)N1CCC(c2nc(-c3ccc(C)cc3)no2)CC1,-2.6%,29.1µM*,-1.6%,0.2%,14.6µM*,4.5%
Cc1cccc2cc(CN(C(=O)c3ccc(-c4ccc(F)cc4)cc3)C3CC3)c(N3CCC(O)CC3)nc12,/,?,/,/,23.1µM*,/
C(=N\Nc1nc2ccccc2s1)/c1ccc2c(c1)OCO2,-48.4%,-20.3%,-8.8%,-27.3%,?,?
CCCCc1c(-c2ccccc2OC)ncn1Cc1cccc(-c2ccccc2)c1,/,11.6µM*,/,20.6µM*,6.51µM*,?
O=C(Nc1ccccc1Cl)Nc1ccccc1Cl,6.1%,-19.2%,8.0%,-18.7%,?,19.1%
CC(C)(C)OC(=O)N[C@@H](C(=O)OC(C)(C)C)c1ccc(Br)cc1,-9.3%,?,12.6%,-3.7%,-2.6%,-10.2%
COc1ccc(-c2noc(CSc3nc(-c4ccccc4)cc(=O)[nH]3)n2)cc1OC,-17.9%,-4.1%,-47.8%,-20.8%,-14.9%,-20.0%
CN1CCN(C(=O)c2cc(Cl)ccc2NC(=O)c2ccc(Cl)cc2Cl)CC1,1.4%,3.6%,5.3%,-1.9%,12.6%,2.1%
Cc1ccccc1N1CC(c2nc3ccccc3n2Cc2ccc(Br)cc2)CC1=O (configuration not stated),-101.7%,?,?,/,16.4µM*,/
COc1ccccc1N1CCN(C(=O)/C=C/c2c(Cl)nc3ccccn23)CC1,1.1%,10.3µM*,2.8%,5.7%,4.61µM*,5.9%
SMILES,HepG2 tox,TDP1 cell CPT,TGFb inhibitor,HT1080NT lethal,DT40 TDP1 no CPT,HT1080 IDH1KD tx
COc1ccc(-c2nc(C(=O)N3CCN(C)CC3)sc2-c2ccc(OC)cc2)cc1,/,-8.6%,/,/,-19.7%,/
COc1ccc2c(c1)Sc1ccccc1N2,-19.9%,?,?,-10.6%,16.4µM*,?
O=C(Cn1cnc2ccccc2c1=O)NCCC(=O)Nc1ccc(F)cc1,5.1%,7.8%,-3.0%,7.6%,5.8%,5.7%
S=c1[nH]nc(Nc2cccc3ccccc23)s1,-53.4%,12.3%,0.0%,-1.0%,-7.8%,0.7%
O=C(C1CCN(S(=O)(=O)c2cccc3nsnc23)CC1)N1CCCCC1,1.0%,-18.6%,5.9%,4.9%,15.2%,12.7%
O=C(c1ccc2c(c1)N(Cc1c(F)cccc1Cl)C(=O)c1ccccc1S2)N1CCOCC1,-19.8%,-20.0%,?,/,?,/
COc1ccc(-n2nc3c(N4CCC(C(=O)NCCc5ccccc5)CC4)nnc(C)c3c2C)cc1,9.5%,?,-18.0%,/,?,/
CCOc1ccc(-c2cn3c(n2)sc2cc(C(=O)NC(C)C45CC6CC(CC(C6)C4)C5)ccc23)cc1 (configuration not stated),-30.0%,?,-14.1%,/,?,/
Cc1cc(N2CCCCC2C)nc(-c2ccccc2O)n1 (configuration not stated),-24.7%,23.1µM*,-33.8%,16.1%,20.6µM*,-0.8%
Cc1c2cnn(-c3ccccc3)c(=O)c2c(C)n1CCCC(=O)Nc1ccc(F)cc1F,-17.4%,?,?,/,16.4µM*,/

# High-throughput results: PubChem BioAssay, National Center for Advancing Translational Sciences (NCATS)
